# Source: PubChem BioAssay
# An excerpt weighted towards active compounds, which were near 10% of everything screened.
# GPT2 inhibitor – blocks human glutamate pyruvate transaminase 2 | AID 1671188 | 100,000 tested, 0.25% active | Q8TD30 | Recombinant GPT2, coupled pyruvate oxidase/HRP Amplex Red fluorescence | Potency, µM (top dose mostly 57.7 µM), inactives show at the top dose activity change, negative = inhibition, most hits filed as inhibitors; note: % is set by controls: 0 for no effect and ±100 for the full control effect; nearly all actives have a fitted effect of over 60% in size
#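 Fluorescence read-out: pyruvate from GPT2 turnover coupled to pyruvate oxidase, HRP and Amplex Red (0.2mM ThPP, 0.2U/mL PO and HRP, 50uM Amplex final). Substrates 250uM a-KG, 2mM L-alanine; enzyme 10ng/uL; 30 min RT.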
# hNpr1 antagonist – human Npr1 receptor antagonism. HEK293 hNpr1 GloSensor cGMP, ANP-stimulated luminescence. Potency, µM (top dose mostly 46.3 µM), inactives show at the highest dose activity change, negative = inhibition, actives largely listed as inhibitors. 76,000 tested, 1.6% active. AID 1347048; calls by dose curve; note: % is set by controls: 0 for no effect and ±100 for the full control effect; nearly all actives have a fitted effect of over 60% in size
# Target sequence (P16066 whole entry, looked up): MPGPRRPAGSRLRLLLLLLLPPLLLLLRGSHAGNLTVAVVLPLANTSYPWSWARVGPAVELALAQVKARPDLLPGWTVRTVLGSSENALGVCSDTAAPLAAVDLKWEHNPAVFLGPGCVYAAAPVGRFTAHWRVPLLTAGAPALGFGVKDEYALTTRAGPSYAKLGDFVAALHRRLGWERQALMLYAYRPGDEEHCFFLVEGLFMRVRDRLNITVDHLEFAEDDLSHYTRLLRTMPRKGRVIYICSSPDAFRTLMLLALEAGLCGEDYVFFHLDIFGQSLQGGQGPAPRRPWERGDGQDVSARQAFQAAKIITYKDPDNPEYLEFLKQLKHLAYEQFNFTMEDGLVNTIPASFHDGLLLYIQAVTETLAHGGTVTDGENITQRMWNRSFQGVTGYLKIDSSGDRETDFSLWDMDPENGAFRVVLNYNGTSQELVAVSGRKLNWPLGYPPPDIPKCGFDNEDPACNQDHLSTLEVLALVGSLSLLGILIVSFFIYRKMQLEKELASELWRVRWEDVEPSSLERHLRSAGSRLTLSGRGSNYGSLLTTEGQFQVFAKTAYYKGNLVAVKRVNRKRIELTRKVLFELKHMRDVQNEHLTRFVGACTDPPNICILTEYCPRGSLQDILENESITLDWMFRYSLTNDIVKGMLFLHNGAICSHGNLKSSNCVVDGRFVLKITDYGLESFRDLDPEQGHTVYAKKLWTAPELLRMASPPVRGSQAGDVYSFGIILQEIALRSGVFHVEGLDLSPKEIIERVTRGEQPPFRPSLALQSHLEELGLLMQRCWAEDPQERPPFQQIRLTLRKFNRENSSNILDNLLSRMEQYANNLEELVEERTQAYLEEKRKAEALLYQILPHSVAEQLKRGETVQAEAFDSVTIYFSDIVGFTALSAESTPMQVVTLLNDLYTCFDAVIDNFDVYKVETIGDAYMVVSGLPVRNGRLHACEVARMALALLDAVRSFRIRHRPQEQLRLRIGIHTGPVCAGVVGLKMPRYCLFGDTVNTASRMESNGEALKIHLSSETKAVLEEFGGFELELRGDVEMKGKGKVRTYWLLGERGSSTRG
#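 HEK293 cells stably expressing human Npr1 and cGMP GloSensor pGS-40F, loaded 2 h with 2% GloSensor reagent, given compound 30 min at room temperature. Luminescence read before and 20 min after 0.1 nM hNppA.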
# 3T3 cytotox – kills NIH 3T3 cells; NIH 3T3 viability, CellTiter-Glo ATP luminescence, 48-72 h; Potency, µM (series often up to 96.7 µM), inactives show at the highest dose activity change, negative = cytotoxicity, usual class: inhibitors; 94,000 tested, 4.3% active; note: % is set by controls: 0 for no effect and ±100 for the full control effect; nearly all actives have a fitted effect of over 55% in size
#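 Cytotoxicity is measured as loss of cellular ATP: NIH 3T3 cells (400/well) are exposed to compound for 48 or 72 hr at 37 °C, then CellTiter-Glo luminescence is imaged after 10 min at room temperature.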
# HEK293 tox – cytotoxic compounds in HEK 293 cells; HEK 293 viability, ATP luminescence (CellTiter-Glo), 48-72 h; 94,000 tested, 6.6% active; AID 1345083; Potency, µM (titrated, usually from 115 µM), inactives show top-dose activity change, negative = cytotoxicity, hits mostly inhibitors; note: % is set by controls: 0 for no effect and ±100 for the full control effect; nearly all actives have a fitted effect of over 60% in size
#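 ATP-coupled CellTiter-Glo luminescence served as viability read-out, recorded 10 min after reagent addition at room temperature. HEK 293 cells, 250 cells/well, had been incubated with pintool-transferred compound for 48 or 72 hr at 37 degree Celsius.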
# FLuc inh-1 – inhibitors of firefly (Photinus pyralis) luciferase; P08659; purified P. pyralis luciferase, luminescence, biochemical; Potency, µM (top dose mostly 115 µM), most hits filed as inhibitors; 76,000 tested, 2.5% active; AID 1347043; note: % is set by controls: 0 for no effect and ±100 for the full control effect; nearly all actives have a fitted effect of over 65% in size
#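 Luminescence read by CCD imaging after purified firefly luciferase (10nM final) was added to substrate buffer holding 10uM D-luciferin and 10uM ATP, pH 7.5, pre-dosed with compound.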
# FLuc SDR -ATP – stabilizes firefly luciferase without ATP; shares compounds with FLuc inh-1; Purified FLuc-C-HiBiT, Nano-Glo HiBiT luminescence, no ATP; Potency, µM (highest dose often 32.7 µM), for the others: at the highest dose activation (signal gain), most hits filed as activators; 1,300 tested, 7.8% active; note: nearly all actives have a fitted effect of over 55% in size
# FLuc SDR ATP – firefly luciferase binding stabilization, ATP added. shares compounds with FLuc inh-1. purified FLuc-C-HiBiT + ATP, HiBiT complementation luminescence. Potency, µM (highest dose often 32.7 µM), inactives show top-dose activation (gain of signal), usual class: activators. 1,300 tested, 8.7% active;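 note: signal reports ligand binding via conformational change of the enzyme rather than luciferase catalysis; % of control where 0% means no effect; nearly all actives have a fitted effect of over 55% in size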
# FLuc inh-2 – inhibitors of firefly luciferase enzymatic activity; shares compounds with FLuc inh-1; purified FLuc-C-HiBiT enzyme, luciferin luminescence; Potency, µM (series often up to 32.7 µM), for the others: top-dose activity change, negative = inhibition, actives largely listed as inhibitors; 1,300 tested, 42% active; note: % is set by controls: 0 for no effect and ±100 for the full control effect; nearly all actives have a fitted effect of over 70% in size
# * hit, by the source's call; i = inactive; u = inconclusive; x = no result given; [ ] = remark or other dose. Unless noted, calls come from the whole dose curve; as a rule, active = well fitted curve in the direction sought with a large enough effect; inconclusive = small, poorly fitted or top-dose-only effect, or another doubt; inactive = no such curve, though single readings can be large; an effect the other way counts as inactive or inconclusive. Potency is the fitted concentration of half-maximal effect.
SMILES,GPT2 inhibitor,hNpr1 antagonist,3T3 cytotox,HEK293 tox,FLuc inh-1,FLuc SDR -ATP,FLuc SDR ATP,FLuc inh-2
Cc1c(C(=O)NCc2cccc(Br)c2)oc2ccc3c(c12)C(=O)CC(C)(C)O3,x,x,x,x,x,16.9%,10.4%,u
Cc1ccc(S(=O)(=O)N2CCCC(Cn3c(C4CC4)nc4cccnc43)C2)cc1F (centres undefined),i,0.1%,-20.7%,u,i,x,x,x
Cc1cccn2c(=O)c(C(=O)NCCc3ccccc3)cnc12,x,x,x,x,x,u,u,7µM*
COc1ccc(CN2CCOc3nc(-c4cc5ccccc5o4)ncc3C2=O)cc1,-0.6%[88.5 µM],u,-14.1%[138 µM],u,3.55µM*,16.0%[49.3 µM],16.4%[49.3 µM],8.05µM*
COc1cccc(-c2ccc(-c3nc(C4CCOC4)no3)o2)c1 (centres undefined),-9.4%,-20.3%,u,u,4.47µM*,20.5%,15.0%,u
O=C(Nc1cnc(-c2cccc(Cl)c2)nc1)c1nccc2ccccc12,i,-15.0%,u,u,i,x,x,x
COCCCNc1ccc(C(=O)N2CCC(CN3CCCC3=O)CC2)cn1,3.5%,7.0%,i,3.8%,i,x,x,x
c1coc(-c2nc3nccc(-c4ccc5c(c4)OCCCO5)n3n2)c1,i,u,u,u,1.26µM*,u,u,1.76µM*
COc1ccc(CC(=O)Nc2ccc3ncnc(N4CCCCC4)c3c2)c(Cl)c1,i,-18.3%,u,u,i,x,x,x
O=C(COc1ccc(Cl)cc1)Nc1ccc(-c2nc3ccccc3s2)c(O)c1,x,x,x,x,x,15.2%,11.0%,1.5%
COc1ccc(NC(=O)N2CCc3c(C(=O)NCc4ccncc4)cccc32)cc1,i,11.2µM*,u,u,1.26µM*,12.4µM*,0.881µM*,0.624µM*
CC(C)(C)c1ccc(C(=O)Nc2ccc([C@H]3OCC(=O)N[C@@H]3CO)cc2)cc1,i,-0.6%[70.6 µM],89.1µM*,u,10µM*,26.8%[49.3 µM],15.6%[49.3 µM],u
Cc1ccc(F)cc1-c1ccc(COc2ccc3c(cnn3CCC(=O)O)c2)cc1,-4.2%[88.5 µM],-13.6%[70.6 µM],u,u,22.4µM*,18.8%[49.3 µM],11.8%[49.3 µM],u
CCc1ccccc1NC(=O)c1nnn(-c2ccc(F)cc2)c1C,x,x,x,x,x,29.6%,18.8%,u
O=C(NC1CCOCC1)c1cc(-c2ccccc2F)cc2c1OCCN2Cc1cccnc1,-4.3%,2.0%,-26.1%,u,i,x,x,x
CC[C@@]1(O)CCN(CC(=O)NCc2cc(C(=O)O)ccc2C)C[C@H]1O,i[11.5 µM],1.2%,-9.4%,3.5%,i,x,x,x
Cc1cc(C)nc(CNC(=O)c2ccc3nc(-c4ccc(F)cc4)cn3c2)n1,i,-0.8%,4.8%,0.6%,i,x,x,x
CC(C)C(=O)N1CCC(COc2ccc3c(cnn3CC[S+](C)(=O)[O-])c2)CC1,3.6%[88.5 µM],3.8%[70.6 µM],u,u,u,x,x,x
c1cncc(Nc2cc3c(cn2)CN(CC2CCCCC2)CCN3)c1,-2.8%[88.5 µM],5.7%[70.6 µM],u,u,u,x,x,x
O=C(CC1CCN(S(=O)(=O)c2ccc3c(c2)CCCC3)C1)NCc1ccccc1 (centres undefined),i,u,u,u,i,x,x,x
O=C(Nc1onc2c1CCCC2)c1ccccc1,x,x,x,x,x,18.4%,u,u
CC(C)c1nncn1C1CCN(S(=O)(=O)c2ccc(Br)cc2)CC1,i,1.9%,u,u,i,x,x,x
C[S+](=O)([O-])CCn1ncc2cc(OCc3cccc(-c4ccc(F)cc4)c3)ccc21,-32.2%[88.5 µM],25.1µM*,u,u,10µM*,13.1%[49.3 µM],11.7%[49.3 µM],u
COc1ccccc1CNC(=O)C1CCN(C(=O)c2ncn3c2COC(c2ccccc2)C3)CC1 (centres undefined),-3.2%,-3.0%,i,-4.5%,12.6µM*,10.6%,u,6.24µM*
Cc1nn2c(c1-c1ccccc1OCc1ccccc1)N(Cc1ccccc1)CCC2,-0.2%[88.5 µM],-21.4%[70.6 µM],u,u,i,x,x,x
SMILES,GPT2 inhibitor,hNpr1 antagonist,3T3 cytotox,HEK293 tox,FLuc inh-1,FLuc SDR -ATP,FLuc SDR ATP,FLuc inh-2
Cc1nc([C@@H]2CN(C(=O)C3CC3)C[C@H]2C(N)=O)n[nH]1,4.8%,-0.5%,-6.3%,-1.6%,i,x,x,x
CC1CCC(NC(=O)c2noc(-c3ccccc3F)n2)CC1 (centres undefined),u,-10.4%,-21.4%,-27.2%,8.91µM*,15.3%,19.0%,u
COc1ccc(-c2nn(-c3ccc(C)cc3C)c(OC(C)=O)c2-c2ccc(NC(C)=O)cc2)c(OC)c1,u,-13.3%,u,-29.5%,i,x,x,x
Cc1cccc(-n2nc(C)c(CCC(=O)N3CCOCC3)c2Oc2ccc(F)cc2F)c1,-27.3%,-18.4%,u,u,i,x,x,x
Cc1c(C(=O)Nc2cccc(-c3nc4ccccc4s3)c2)oc2ccc(F)cc12,x,x,x,x,x,11.9%,7.8%,-13.6%
Nc1ncnc2c1ncn2[C@@H]1O[C@H](CO)[C@@H](O)[C@H]1O,-2.4%,x,x,x,x,x,x,x
Cc1ccc(CNC(=O)Nc2cccc(-c3ccc(N4CCOCC4)nn3)c2)cc1,i,-25.5%,u,u,1.26µM*,u,u,2.79µM*
O=C1Nc2ccccc2CC12CCN(Cc1ccsc1)CC2,-2.6%[88.5 µM],0.0%[70.6 µM],-6.3%[138 µM],-1.9%[172 µM],i,x,x,x
COCCN1CCNc2cc(Nc3cccc(OC)c3)ncc2C1,3.9%[88.5 µM],5.3%[70.6 µM],u,u,7.08µM*,19.8%[49.3 µM],13.7%[49.3 µM],u
Cc1ccccc1CCNC(=O)c1ccc2c(c1)nc1n2CCCCC1,x,x,x,x,x,2.79µM*,u,0.881µM*
CCc1nc2c(c(-c3ccc(Cl)cc3)n1)CN(C(=O)COC)CC2,i,11.9%,-23.9%,-17.9%,i,x,x,x
COCC1CN(C(=O)c2ccc(Cc3c(C)noc3C)o2)CC12CCNCC2 (centres undefined),i,3.6%,-10.8%,-20.7%,i,x,x,x
CSC(=S)Nc1ccc(-c2nc3ccc(C)cc3s2)cc1,x,x,x,x,x,25.0%,18.6%,2.48µM*
COC(=O)CNC(=O)C1CCCN(Cc2cccc(-c3ccc(F)cc3F)c2)C1 (centres undefined),-5.6%,x,u,-27.5%,x,x,x,x
c1csc(CNC[C@H]2Cn3cc(-c4ccc5c(c4)OCCCO5)nc3CO2)n1,-15.9%[88.5 µM],-4.1%[70.6 µM],-7.7%[174 µM],-10.9%[172 µM],u,x,x,x
Cc1cccc(CC(=O)N2CCC(Cc3nc(-c4cnccn4)no3)CC2)c1,i,1.2%,-11.5%,9.9%,i,x,x,x
